Experimental data taken from PubChem BioAssay (NCATS).
Records with an inconclusive call do not appear. Where a call stands in place of a potency, no number is given. Active and inactive are the calls of the source. Calls come from the whole dose curve; as a rule, active = well fitted inhibition curve with a large enough effect; inconclusive = small, poorly fitted or top-dose-only effect; inactive = flat fitted curve, though single readings scatter.

Assay: qHTS to identify inhibitors of the type 1 interferon - major histocompatibility complex class I in skeletal muscle: primary screen against the NCATS Pharmaceutical Collection (AID 1347407)
Details: human skeletal muscle cells, IFN-b-induced MHC-I HiBiT luminescence, 24 h; series mostly up to 45.9 µM
From the text: Assay Submitter (PI): Travis B. Kinder Ph.D. & James Inglese Ph.D.
Assay Development and Screening Technology Laboratory (ADST)
National Center for Advancing Translational Sciences (NCATS), Rockville, MD
National Institute of Health (NIH), Bethesda, Maryland
Idiopathic inflammatory myopathies, collectively referred to as myositis, are a group of rare autoimmune diseases characterized by skeletal muscle inflammation, weakness, and usually accompanied by systemic pathologies of the skin, lungs, or vasculature. Current immunosuppressive therapies and glucocorticoids are often not curative and are accompanied by harsh side effects, especially in children with juvenile myositis. We initiated a drug repurposing and development program to identify more targeted, less toxic therapeutics to treat myositis. Although its cause is not known, muscle from a subset of patients have an abundance of the inflammatory type 1 interferon (IFN) and a down-stream product major histocompatibility complex class I (MHC class I), which are both thought to contribute to damage and weakness. We conducted quantitative high throughput screening on 6,576 compounds (4,679 unique) through a series of cell-based assays to identify those that inhibit the IFN-stimulated expression of MHC class I in muscle precursor cells (myoblasts). The compound identification and evaluation strategy utilized a primary screen with reporter-tagged MHC class I in genome-engineered myoblasts, ATP content counter screen for viability, HLA-ABC immunofluorescence secondary screen, and HLA-B RT-qPCR tertiary screen.
The primary screen utilized CRISPR/Cas9 genome-engineering of immortalized human myoblasts, C25cl48, where a pro-luminescent reporter HiBit was fused to the C-terminus of endogenous MHC class I allele HLA-B*08:01 (HLA-B HiBit myoblasts). HiBit is an 11 amino acid fragment of NanoLuc luminescent reporter (Promega Corporation), and when complexed to the larger LgBit fragment, the reconstituted enzyme produces light in the presence of furimazine substrate (Schwinn et al., 2018). Briefly, HLA-B HiBit myoblasts were plated into 1536-well plates, treated with 4.0 ng/ml human IFN-beta and 2,816 compounds from the NCATS Pharmaceutical Collection (NPC) that contains all drugs approved in the US, EU, and Japan (Huang et al., 2011) in an 8-point, 1:5 titration with a high final concentration of 46 uM. After 24 hrs of treatment, cells were assayed by Nano-Glo HiBiT Lytic Detection System (Promega) and luminescence measured by a ViewLux 1430 Ultra HTS (Perkin Elmer).
Huang R, Southall N, Wang Y, Yasgar A, Shinn P, Jadhav A, Nguyen D-T, Austin CP. 2011. The NCGC pharmaceutical collection: a comprehensive resource of clinically approved drugs enabling repurposing and chemical genomics. Sci Transl Med 3:80ps16. doi:10.1126/scitranslmed.3001862
Schwinn MK, Machleidt T, Zimmerman K, Eggers CT, Dixon AS, Hurst R, Hall MP, Encell LP, Binkowski BF, Wood K V. 2018. CRISPR-Mediated Tagging of Endogenous Proteins with a Luminescent Peptide. ACS Chem Biol 13:467-474. doi:10.1021/acschembio.7b00549
PROTOCOL TABLE (as described by Inglese et al., 2007)
SEQUENCE No. (e.g., 1, 2, 3, etc.); […] (e.g., Cells, Incubation, Reagent, etc.); VALUE; DESCRIPTION
1a; Cells; 5 uL; Use a Multidrop Combi (Thermo Scientific) to seed 350 cells/well into nine Greiner 1536 well white/solid bottom, high base, TC plates in 5 ul/well of iHSKM growth medium (GM) without dexamethasone into columns 1+2. Add metal lids with gas-exchange holes
1b; Cells; 5 uL; Use a Multidrop Combi (Thermo Scientific) to seed 350 cells/well into nine Greiner 1536 well white/solid bottom, high base, TC plates in 5 ul/well of iHSKM GM without dexamethasone + 4 ng/ml IFN-b into columns 3 - 48. Add metal lids with gas-exchange holes
2; Incubate; 1 hr; Incubate at 37 C, 5% CO2, 95% RH
[…]

Row | Structure (SMILES) | Potency
1 | C[C@H]1C[C@H](O)c2ccsc2S1(=O)=O | inactive
2 | CC[N+]1(CC)CCC(=C(c2ccccc2)c2ccccc2)C1C (stereo not given) | inactive
3 | CC(=O)OCC(=O)[C@@]1(O)[C@H](OC(C)=O)C[C@H]2[C@@H]3CCC4=CC(=O)C=C[C@]4(C)[C@@]3(F)[C@@H](O)C[C@@]21C | inactive
4 | Cc1ccc(-c2ccccc2C#N)cc1 | inactive
5 | O=C(c1cc(O)c(O)c(O)c1)c1ccc(O)c(O)c1O | inactive
6 | O=c1[nH]c(=O)n([C@H]2O[C@H](CO)[C@@H](O)[C@@H]2O)cc1/C=C\Br | inactive
7 | N[C@@H](Cc1cc(I)c(O)c(I)c1)C(=O)O | inactive
8 | COC(=O)c1cc(Cl)ccc1OC | inactive
9 | O=C(O)CCCC[P+](c1ccccc1)(c1ccccc1)c1ccccc1 | inactive
10 | Cc1onc(-c2c(Cl)cccc2Cl)c1C(=O)Cl | inactive
11 | O=C1c2ccccc2CCc2ccccc21 | inactive
12 | CCCCCOc1ccccc1/C(=C\SC)n1ccnc1 | inactive
13 | CN1[C@@H]2CC[C@H]1CC(NC(=O)n1c(=O)[nH]c3ccccc31)C2 (stereo not given in full) | inactive
14 | O=C(O)CCCC[C@@H]1SC[C@@H]2NC(=O)N[C@@H]21 | inactive
15 | O=C1CC2(CCCC2)CC(=O)N1 | inactive
16 | O=C(Oc1ccccc1)c1ccccc1O | inactive
17 | CCCCN(CCCC)C(C(N)=O)c1ccc(OC)cc1 (stereo not given) | inactive
18 | O=C1CCCc2c(O)cccc21 | inactive
19 | OCc1cccnc1 | inactive
20 | C[N+](C)(CCOc1ccccc1)Cc1cccs1 | inactive

Row | Structure (SMILES) | Potency
21 | CCCCCOc1ccc(C2SC(=O)NC2=O)cc1OCC (stereo not given) | inactive
22 | [O-][n+]1cccc(/C(Cl)=N/OC[C@@H](O)CN2CCCCC2)c1 | inactive
23 | Nc1ccc2c(c1)CN1C(=O)c3ccccc3C1=N2 | inactive
24 | C[C@H]1NCc2cc(-c3ccc4c(=O)c(C(=O)O)cn(C5CC5)c4c3OC(F)F)ccc21 | inactive
25 | CC(NC(CCc1ccccc1)C(=O)O)C(=O)N1C(=O)N(C)CC1C(=O)O (stereo not given) | inactive
26 | CCCCCN(CCCOC)C(=O)C(CCC(=O)O)NC(=O)c1ccc(Cl)c(Cl)c1 (stereo not given) | inactive
27 | CC(C)C(=O)Nc1cccc(C2CN3CCSC3=N2)c1 (stereo not given) | inactive
28 | OCCCc1ccccc1 | inactive
29 | CC(=O)Nc1c(I)c(NC(C)=O)c(I)c(C(=O)O)c1I | inactive
30 | Oc1ccc(CCNCCCCCCNCCc2ccccc2)cc1O | inactive
31 | CCn1ccc(NS(=O)(=O)c2ccc(N)cc2)nc1=O | inactive
32 | O=C(CCCCCCCCC#CI)Oc1ccccc1 | inactive
33 | CC1c2ccccc2CN1NC(=O)c1ccc(Cl)c(S(N)(=O)=O)c1 (stereo not given) | inactive
34 | COC(=O)c1cc(S(N)(=O)=O)ccc1OC | inactive
35 | CC(C)(C)c1nnc(NS(=O)(=O)c2ccccc2)s1 | inactive
36 | CN(C)CCOC(c1ccccc1)c1ccc(Br)cc1 (stereo not given) | inactive
37 | CCCCCC1Nc2cc(C(F)(F)F)c(S(N)(=O)=O)cc2S(=O)(=O)N1 (stereo not given) | inactive
38 | C/C(=C(/OCCOc1ccc(Cl)cc1)c1ccc(Cl)cc1Cl)n1ccnc1 | inactive
39 | CC(=O)[C@H]1CC[C@H]2[C@@H]3C=CC4=CC(=O)CC[C@@]4(C)[C@@H]3CC[C@]12C | inactive
40 | O=C(O)c1cn(C2CC2)c2cc(Cl)c(F)cc2c1=O | inactive
